Rows were chosen to be rich in hits. Some 1.5% of all compounds tested hit in one or more screens of this group.
rTrxR1 inhibitor: blocks rat thioredoxin reductase 1 | O89049 | recombinant rTrxR1, NADPH fluorescence consumption, selenite substrate | Potency, µM (doses to about 114 µM), for inactives: at the highest dose activity change, negative = inhibition, usual class: inhibitors | 390,000 tested, 1% active | AID 588453; also: potency is read from the fitted curve at half-maximal effect; nearly all actives have a fitted effect of over 65% in size
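Rat TrxR1 (90 nM in the dispensed reagent) was pre-reduced with 400 uM NADPH for 5 min at room temperature, then incubated with compound for 15 min. After 400 uM selenite was added, NADPH fluorescence (Ex 340/Em 450 nm) was followed for 8 min.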
Six1-Eya2 blk: blocks human Six1 binding to Eya2; Q15475+O00167; AlphaScreen GST-Six1/His-Eya2 binding, biochemical; hits give low values; activity change, % (test concentration not listed); 360,000 tested, 0.56% active; AID 651725; in the data active = activity change below about -65%; inconclusive = mostly about -30% to -63%
Target sequence (O00167 whole entry, looked up): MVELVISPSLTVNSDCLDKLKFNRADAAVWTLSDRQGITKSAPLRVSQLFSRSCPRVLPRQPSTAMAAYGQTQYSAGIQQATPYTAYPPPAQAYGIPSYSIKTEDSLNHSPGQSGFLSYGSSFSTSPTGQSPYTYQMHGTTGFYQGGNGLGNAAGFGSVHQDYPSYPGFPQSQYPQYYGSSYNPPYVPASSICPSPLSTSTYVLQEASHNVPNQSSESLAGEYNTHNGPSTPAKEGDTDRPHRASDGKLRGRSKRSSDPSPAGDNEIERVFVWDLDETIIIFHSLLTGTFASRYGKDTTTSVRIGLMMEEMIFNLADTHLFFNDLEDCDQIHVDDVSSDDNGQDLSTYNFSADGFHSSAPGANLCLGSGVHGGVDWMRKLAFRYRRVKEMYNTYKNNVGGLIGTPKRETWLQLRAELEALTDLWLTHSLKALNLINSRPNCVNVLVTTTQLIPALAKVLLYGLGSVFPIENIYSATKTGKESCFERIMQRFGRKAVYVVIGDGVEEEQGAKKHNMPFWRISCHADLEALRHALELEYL
Target sequence (Q15475 whole entry, looked up): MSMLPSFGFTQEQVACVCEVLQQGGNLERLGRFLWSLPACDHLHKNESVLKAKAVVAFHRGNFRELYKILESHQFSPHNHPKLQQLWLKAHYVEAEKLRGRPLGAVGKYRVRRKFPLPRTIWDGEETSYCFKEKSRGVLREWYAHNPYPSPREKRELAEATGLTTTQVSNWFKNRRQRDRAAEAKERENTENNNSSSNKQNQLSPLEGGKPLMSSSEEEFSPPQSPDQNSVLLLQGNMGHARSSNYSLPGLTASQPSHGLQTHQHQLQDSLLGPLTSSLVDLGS
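GST-Six1 + His-Eya2 (5X stock: 250/500 nM); Tris pH 8.0, 300 mM NaCl, 0.05% BSA, 0.02% Tween 20; GSH donor/Ni acceptor beads; 1 h 37 °C dark; AlphaScreen readout.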
GALK inhibitor: galactokinase (human) inhibition; P51570; Purified GALK, Kinase-Glo residual ATP luminescence; Potency, µM (highest dose often 57.5 µM), for the others: at the highest dose activity change, negative = inhibition, most hits filed as inhibitors; 270,000 tested, 0.007% active; also: potency is read from the fitted curve at half-maximal effect
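5 nM enzyme, 35 uM ATP, 100 uM galactose, 20 mM HEPES pH8.0, 5 mM MgCl2; 1 h RT; residual ATP by Kinase-Glo Plus luminescence, qHTS format.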
CtBP-E1A inh: blocks the CtBP interaction with E1A | AlphaScreen GST-E1A/His-CtBP binding, 1536-well; hits give low values | activity change, % (no concentration beside the values) | 340,000 tested, 0.49% active | AID 651724; in the data active = activity change below about -65%; inconclusive = mostly about -30% to -63%
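AlphaScreen with 125 nM GST-E1A and 125 nM His-CtBP (5X stocks) in Tris pH 8.0, 300 mM NaCl, BSA, Tween 20, TCEP. Compounds preincubated 2 h at 37 deg C, then glutathione donor/nickel acceptor beads added for 1 h at 37 deg C in dark.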
TrxR1 substrate: rat thioredoxin reductase 1 substrate activity; O89049; purified TrxR1 substrate turnover, NADPH consumption readout; Potency, µM (doses to about 114 µM), for the others: at the highest dose activity change, negative = substrate turnover; 390,000 tested, 0.01% active; also: potency is read from the fitted curve at half-maximal effect; nearly all actives have a fitted effect of over 50% in size
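Rat TrxR1, dispensed at 90 nM, was prereduced with 400 uM NADPH (final) for 5 min at ~22 deg C, then incubated with compound 15 min before 400 uM selenite. A first-read NADPH fluorescence drop versus no-compound background flagged substrates.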
Eya2 inh: Eya2 (human) phosphatase inhibition; O00167; recombinant Eya2, OMFP fluorescence dephosphorylation (OMFP is methylfluorescein phosphate); Potency, µM (highest dose often 76.9 µM), without a hit: at the highest dose activity, negative = inhibition, most hits filed as inhibitors; 330,000 tested, 0.006% active; AID 488837; also: potency is read from the fitted curve at half-maximal effect
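Eya2 protein (added as 0.2 uM solution) was preincubated with compound for 10 min at ambient temperature in 50 mM HEPES pH 7.5, 50 mM NaCl, 5 uM MgCl2, 0.05% BSA, 1 mM DTT. OMFP (added at 50 uM) then reacted 10 min; fluorescence read at 485/525 nm.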
The depositor's hits bear a star; ? = inconclusive; . = no result given; ! = not confirmed by another sample; [ ] = dose if it differs, or a comment. Unless noted, calls follow the shape of the dose curve; as a rule, active = well fitted curve in the direction sought with a large enough effect; inconclusive = small, poorly fitted or top-dose-only effect, or another doubt; inactive = no such curve, though single readings can be large; an effect the other way counts as inactive or inconclusive. % is scaled to controls: 0 for no effect and ±100 for the full control effect.

SMILES | rTrxR1 inhibitor | Six1-Eya2 blk | GALK inhibitor | CtBP-E1A inh | TrxR1 substrate | Eya2 inh
Cn1nnnc1SCc1ccc(C(=O)Nc2nccs2)cc1 | 22% | -70* | -2% | -80* | 6% | -19%
Oc1c(Cl)cc(Cl)cc1/C=N/NC(=S)NC1CC2C=CC1C2 (stereo not given) | -3% | ? | . | -82* | 5% | 2%
Cc1c(O)ccc(/C=N/Nc2nc(-c3cccnc3)nc3ccccc23)c1O | 28% | -68* | 5% | . | 6% | 4%
N#Cc1ccccc1NC(=O)C(=O)NCC(c1cccnc1)N1CCc2ccccc21 (stereo not given) | 10% | . | . | . | 4% | .
CN(C)c1ccc(-n2cccc2)cc1 | 17%[11.4 µM] | -68* | -1% | ? | 5%[11.4 µM] | -10%
O=C(Cn1c(=O)n(-c2ccc(Cl)cc2)c(=O)c2sc3ccccc3c21)NC1CCCC1 | 15% | . | . | . | 2% | .
COc1ccccc1C(=O)NC(=S)Nc1cccc2cc(O)ccc12 | ? | -21 | . | -15 | -5% | .
Nc1nc(Br)c2ccccc2c1-c1ccccc1 | 21%[57.1 µM] | 39 | 3% | -24 | 4%[57.1 µM] | ?
CCc1ccc(NC(=O)CSC2=Nc3ccccc3C3=NC(CCC(=O)NCc4ccccc4OC)C(=O)N23)cc1 (stereo not given) | 2%[57.1 µM] | . | . | . | -2%[57.1 µM] | .
CCCCNC(=O)CSc1nc2nc(C)c(Cc3ccccc3C)c(C)n2n1 | 7% | . | . | . | 11%[2.29 µM] | .
COc1ccc2c(c1O)C(=O)c1ccccc1C2=O | . | . | 1% | . | . | -1%
S=c1[nH]nc(Cc2sc(-c3ccccc3)nc2-c2ccccc2)o1 | -13%[57.1 µM] | -17 | 28µM* | -3 | -7% | 4%
NC(=Nc1ccc(N)cc1)C(N)=Nc1ccc(N)cc1 | -16% | -65* | -2% | ? | -6% | 7%
Cc1ccc(C)c(OCCn2cc(C(=O)c3ccco3)c3ccccc32)c1 | 9% | . | . | . | -1% | .
COc1ccc(C(=O)Oc2cc(N)n(S(=O)(=O)c3ccccc3)n2)cc1 | 7% | -15 | 6% | . | 4% | -6%
CC(=O)NC(c1ccccc1)c1cc([N+](=O)[O-])c2cccnc2c1O (stereo not given) | 14%[57.1 µM] | -94* | 1% | -91* | 0%[57.1 µM] | -1%
COc1ccccc1C1C(C(=O)c2cc3ccccc3o2)=C(O)C(=O)N1CCN1CCOCC1 (stereo not given) | 22µM* | 3 | 4% | -1 | -10% | -9%
O=[N+]([O-])c1ccc(O)c(/C=N/Nc2ccc(Cl)nn2)c1 | -1% | -82* | 2% | -91* | -5% | -4%
CCC(=O)N(CCC(c1ccc(C)cc1)c1ccco1)Cc1ccco1 (stereo not given) | 35µM* | -12 | -6% | -5 | -2% | -28%
C=CC(=O)N1C/C(=C/c2ccc(Cl)cc2)C(=O)/C(=C\c2ccc(Cl)cc2)C1 | ? | -13 | . | 2 | -11% | .
CNCc1nc(-c2ccc[nH]2)c2cc(Cl)ccc2n1 | -15% | . | . | . | -5%[0.0914 µM] | .
COc1ccc(CCn2nnnc2C2(c3ccc(C)cc3)CC2)cc1 | -2%[57.1 µM] | . | . | . | -2%[57.1 µM] | -12%
O=C(NNc1ccccn1)C(=O)NNS(=O)(=O)c1ccc(F)cc1 | -14%[57.1 µM] | -90* | 4% | -92* | -5% | 5%
O=S(=O)(O)CCS | 17% | 0 | . | 7 | 0% | .
CS(=O)(=O)c1ncc(Cl)c(C(=O)N2CCN(c3cccc(Cl)c3)CC2)n1 | 0.89µM* | . | . | . | 1% | .
SMILES | rTrxR1 inhibitor | Six1-Eya2 blk | GALK inhibitor | CtBP-E1A inh | TrxR1 substrate | Eya2 inh
CCn1nc(C)cc1-c1nnc(Sc2ncc([N+](=O)[O-])s2)n1C | 0.35µM* | ? | -3% | . | -10% | 4%
O=C1c2cc(CO)cc(O)c2C(=O)c2c(O[C@@H]3OC(CO)[C@@H](O)[C@@H](O)[C@@H]3O)cccc21 (stereo not given in full) | 17% | -3 | . | -4 | 3% | .
OC(CN1C2=NCCN2c2ccccc21)c1ccccc1 (stereo not given) | 2% | 7 | -3% | -11 | 2% | -15%
CCn1c(=O)c2sccc2n2c(CCCC(=O)N3CCN(c4cc(C)ccc4C)CC3)nnc12 | 12% | . | . | . | 4% | .
CC(C)(C)c1ccc(OCC(=O)NCc2ccco2)c(Br)c1 | 11µM* | -13 | -3% | 0 | -2% | -24%
CC(=O)NC(c1ccc(C(C)C)cc1)c1ccc2cccnc2c1O (stereo not given) | 10% | ? | 6% | ? | -5% | 6%
O=C(CSc1ccc2nnc(-c3cccnc3)n2n1)Nc1ccc(F)cc1F | -8% | ? | 7% | -69* | -2% | -4%
CCOC(=O)c1ccc(-n2c(CCC(=O)O)ccc2-c2cccs2)cc1 | ? | 0 | -1% | 6 | -6%[57.1 µM] | -2%
N#Cc1cc(Oc2cccc3cccnc23)c(-n2nnc3ccccc32)cc1C#N | 71µM* | 0 | 3% | 0 | -3% | -6%
Cc1nnc(SCC(=O)c2c(N)n(C)c(=O)n(C)c2=O)[nH]c1=O | -1%[57.1 µM] | ? | 1% | -73* | -10% | -13%
CC(=NNC(=S)N1CCCCC1)c1cccc(C)n1 | ? | -91* | . | 0 | 4% | .
CCOc1ccc(N(C(=O)CC(C)C)S(=O)(=O)c2ccc3c(c2)oc(=O)n3C)cc1 | 5% | . | . | . | -5% | .
O=[N+]([O-])c1ccccc1N/N=C/c1c[nH]c2ccccc12 | -15% | -84* | 0% | -78* | -7% | -9%
O=C(O[C@@H]1Cc2c(O)cc(O)cc2O[C@@H]1c1cc(O)c(O)c(O)c1)c1cc(O)c(O)c(O)c1 | . | . | 10µM* | . | . | 1%
CCCOc1ccc(CNC(=O)c2cc3oc4ccccc4c3n2C)cc1 | 143% | . | . | . | 35% | .
O=C(N/N=C/C(Cl)=C/c1ccc([N+](=O)[O-])cc1)C(=O)Nc1cccc(C(=O)O)c1 | 79µM* | ? | -4% | -92* | -17% | -6%
NC1=NC(=O)C(=Cc2ccccc2)S1 | -20%[11.4 µM] | 10 | . | -22 | -8%[11.4 µM] | .
CN(C)c1ccc(/C=N/N2CCN(Cc3ccccc3Cl)CC2)cc1 | ? | -7 | -4% | -14 | -15% | 5%
COc1cccc(C=NNC(=O)c2ccncc2)c1O | 9% | -80* | . | -94* | 1% | .
CCOC(=O)c1cc2c(=O)n3cccc(C)c3nc2n(Cc2ccco2)c1=NC(=O)c1ccccc1 | 56µM*! | 7 | -4% | 13 | 3%[11.4 µM] | -14%
COc1ccc(Nc2cc3n(c(=O)n2)CCc2cc(OC)c(OC)cc2-3)c(C)c1 | 8%[2.29 µM] | ? | 0% | . | 1%[57.1 µM] | 5%
Cc1coc2c(C)c3oc(=O)c(CCC(=O)N[C@@H](C)C(=O)N[C@@H](Cc4ccccc4)C(=O)O)c(C)c3cc12 | -10% | -69* | . | -80* | 16% | 2%
Cc1ccc(CN(C)C(=O)c2cccc(S(=O)(=O)N3CCc4ccccc4C3)c2)o1 | 40µM* | -14 | . | -2 | 2% | -28%
C=C1C=C(C(F)F)n2ncc(C(=O)Nc3cccc(CC)c3)c2N1 | 16% | . | . | . | 0% | .
COCCN(CCOC)Cc1c(O)ccc2c1O/C(=C\c1ccc(C)o1)C2=O | 50µM* | -1 | -2% | 1 | ? | ?
Cc1cnc2c(C)cccc2c1/C=C/c1ccc(N(C)C)cc1 | -5% | . | . | . | -5% | .

Screening data (PubChem BioAssay)
